Laboratory results from PubChem BioAssay AID1159580 (chemical genetic matrix, 2015).
Several values for one entry are separate records, joined by “and”; a condition that tells them apart may be missing. Identical values can stand only once. In all, about 5,500 compounds went through this assay and about 2,000 (36%) were called active. About 18% were inconclusive and are not listed. Cut-off read from the data, not from the text of the source: active = normalized growth mostly below about 0.91 (no sharp cut-off); inconclusive = no clear call, values can overlap the other calls; inactive = mostly above about 0.92. Some of the results follow.

Experiment: chemical genetic growth profiling, strain panel (AID 1159580);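 note: tested at 20 µM; growth read once vehicle control cultures reached saturation at 30 °C; 1 = growth at the plate median or of vehicle wells; lower values mean less growth of the strain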
Details: S. cerevisiae deletion strains, growth OD

Measured: normalized growth

Cn1nnnc1SCC1=C(C(=O)O)N2C(=O)C(NC(=O)C(O)c3ccccc3)C2SC1 (configuration not stated)
inactive: locus YAL013W, strain DEP1, hits give low values 1.02 | locus YAL021C, strain ccr4, hits give low values 0.97 | locus YAL026C, strain drs2, hits give low values 0.972 | locus YAL030W, strain snc1, hits give low values 0.983 | locus YBL061C, strain skt5, hits give low values 0.97 | locus YBR009C, strain hhf1, hits give low values 0.988 | locus YBR021W, strain FUR4, hits give low values 1.01 | locus YBR023C, strain chs3, hits give low values 0.964 | locus YBR171W, strain sec66, hits give low values 0.945 | locus YBR229C, strain ROT2, hits give low values 1.01 | locus YBR231C, strain swc5, hits give low values 0.991 | locus YBR279W, strain paf1, hits give low values 0.977 | locus YCL011C, strain gbp2, hits give low values 0.971 | locus YCL016C, strain dcc1, hits give low values 0.967 | locus YCL029C, strain bik1, hits give low values 0.996 | locus YCL061C, strain MRC1, hits give low values 0.968 | locus YCL069W, strain vba3, hits give low values 0.973 | locus YCR088W, strain abp1, hits give low values 0.975 | locus YDL005C, strain med2, hits give low values 0.972 | locus YDL035C, strain GPR1, hits give low values 1.03 | locus YDL040C, strain nat1, hits give low values 0.984 | locus YDL074C, strain BRE1, hits give low values 1.05 | locus YDL101C, strain DUN1, hits give low values 1.02 | locus YDL134C, strain PPH21, hits give low values 1.02 | locus YDL185W, strain tfp1, hits give low values 1 | locus YDL192W, strain arf1, hits give low values 1 | locus YDR001C, strain nth1, hits give low values 0.979 | locus YDR069C, strain doa4, hits give low values 0.978 | locus YDR101C, strain arx1, hits give low values 0.99 | locus YDR137W, strain rgp1, hits give low values 0.943 | locus YDR150W, strain NUM1, hits give low values 1.03 | locus YDR159W, strain sac3, hits give low values 0.985 | locus YDR162C, strain NBP2, hits give low values 1.06 | locus YDR195W, strain ref2 0.969 | locus YDR297W, strain sur2, hits give low values 0.983 | locus YDR318W, strain mcm21, hits give low values 0.996 | locus YDR334W, strain swr1, hits give low values 0.964 | locus YDR335W, strain msn5, hits give low values 0.978 | locus YDR388W, hits give low values 0.991 | locus YDR392W, strain spt3, hits give low values 0.873 | locus YDR502C, strain sam2, hits give low values 1.01 | locus YEL003W, strain gim4, hits give low values 0.995 | locus YEL037C, strain rad23, hits give low values 0.972 | locus YEL061C, strain CIN8 (second series), hits give low values 0.978 | locus YEL061C, strain CIN8, hits give low values 1.01 | locus YER015W, strain faa2, hits give low values 0.99 | locus YER016W, strain bim1, hits give low values 0.995 | locus YER110C, hits give low values 0.997 | locus YER111C, strain swi4, hits give low values 0.96 | locus YER155C, strain BEM2 (second series), hits give low values 0.973 | locus YER155C, strain BEM2, hits give low values 1.02 | locus YER167W, strain BCK2, hits give low values 1.02 | locus YFR010W, strain ubp6, hits give low values 0.974 | locus YGL078C, strain dbp3, hits give low values 1 | locus YGL086W, strain mad1, hits give low values 1 | locus YGL167C, strain pmr1, hits give low values 0.967 | locus YGL173C, strain kem1, hits give low values 0.97 | locus YGL227W, strain vid30, hits give low values 0.984 | locus YGL240W, strain doc1, hits give low values 0.992 | locus YGL248W, strain PDE1, hits give low values 1.02 | locus YGL253W, strain hxk2, hits give low values 0.98 | locus YGR078C, strain PAC10, hits give low values 1.05 | locus YGR135W, strain pre9, hits give low values 1.01 | locus YGR229C, strain SMI1, hits give low values 1.03 | locus YGR252W, strain gcn5, hits give low values 0.972 | locus YHR013C, strain ard1, hits give low values 0.952 | locus YHR027C, strain rpn1, hits give low values 0.968 | locus YHR030C, strain SLT2, hits give low values 1.01 and 0.991 | locus YHR079C, strain IRE1 (second series), hits give low values 1 | locus YHR079C, strain IRE1, hits give low values 0.984 | locus YHR094C, strain hxt1, hits give low values 1 | locus YHR129C, strain ARP1, hits give low values 1.01 | locus YHR142W, strain chs7, hits give low values 0.951 | locus YHR200W, strain rpn10, hits give low values 1.01 | locus YIL066C, strain RNR3, hits give low values 1.02 | locus YIL073C, strain SPO22, hits give low values 1.03 | locus YIL125W, strain kgd1, hits give low values 1.01 | locus YIR030C, strain dcg1, hits give low values 1 | locus YJL092W, strain hpr5, hits give low values 0.976 | locus YJL095W, strain BCK1 (second series), hits give low values 0.987 | locus YJL095W, strain BCK1, hits give low values 1.02 and 0.987 | locus YJL115W, strain asf1, hits give low values 0.958 | locus YJL129C, strain trk1, hits give low values 0.973 | locus YJL134W, strain LCB3, hits give low values 1.01 | locus YJL154C, strain vps35, hits give low values 0.982 | locus YJL164C, strain tpk1, hits give low values 0.954 | locus YJL166W, strain qcr8, hits give low values 0.968 | locus YJL168C, strain set2, hits give low values 0.995 | locus YJL187C, strain SWE1 (second series), hits give low values 1.02 | locus YJL187C, strain SWE1, hits give low values 0.974 | locus YJR043C, strain POL32, hits give low values 1.02 | locus YJR066W, strain TOR1, hits give low values 0.938
